Where “and” joins values, the source holds several entries; their conditions need not be identical. Identical values can stand only once. Results filed as inconclusive are left out. A number with no mark means an inactive call. Calls follow the shape of the dose curve; as a rule, active = well fitted curve in the direction sought with a large enough effect; inconclusive = small, poorly fitted or top-dose-only effect, or another doubt; inactive = no such curve, though single readings can be large; an effect the other way counts as inactive or inconclusive.
target: Cellular tumor antigen p53 (Homo sapiens) (UniProt P04637); assay: Primary qHTS for small molecule compounds that upregulate eGFP-tagged delta133p53alpha (in N-terminal) cells. (AID 2060322); conditions: NCI-H358 eGFP-delta133p53alpha fluorescence, 24 h; activation: hits give high values;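 also: cells pre-induced with doxycycline then dosed without doxycycline; 0% = DMSO vehicle and 100% = reference activator; nearly all actives have a fitted effect of over 75% in size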
In short: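 NCI-H358 cells pre-induced 24 h with 10 ng/ml doxycycline for eGFP-delta133p53alpha, plated dox-free and exposed 24 h at 37C to titrated compounds. Fixed, Hoechst-stained; gated GFP peak intensity by laser scanning cytometry, normalized to DMSO (0%) and 57.5 uM 5-azacytidine (100%).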

Chain of Cellular tumor antigen p53 (Homo sapiens) (P04637 whole entry, looked up): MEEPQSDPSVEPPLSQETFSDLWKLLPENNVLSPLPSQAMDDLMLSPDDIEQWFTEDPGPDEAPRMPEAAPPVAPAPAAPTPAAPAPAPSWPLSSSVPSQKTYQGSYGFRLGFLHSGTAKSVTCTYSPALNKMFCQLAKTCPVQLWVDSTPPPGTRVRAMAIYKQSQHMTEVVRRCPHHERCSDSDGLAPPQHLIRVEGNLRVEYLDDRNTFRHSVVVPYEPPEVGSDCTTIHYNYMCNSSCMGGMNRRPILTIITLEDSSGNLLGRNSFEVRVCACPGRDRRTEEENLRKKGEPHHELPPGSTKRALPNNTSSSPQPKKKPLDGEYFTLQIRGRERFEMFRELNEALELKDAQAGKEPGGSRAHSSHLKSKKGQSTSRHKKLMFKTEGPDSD

Compound	activation
OCC(Cc1ccccc1)Nc1nc(Oc2ccc3c(c2)CCC3)nc2c1ncn2Cc1ccc(-c2ccccc2)cc1 (stereo not given)	6.21%
CC(C)(O)c1ccn2c(-c3ccc(F)c(-c4ccc(F)cc4C#N)c3)cnc2c1F	-22.4%
CCC(=O)N1CCc2cc(OC)c(O)cc2C1	-7.64%
O=C(Nc1nc2ccc([N+](=O)[O-])cc2s1)C1CCCCC1	17.2%
O=C(NCc1ccc(OC(F)(F)F)cc1)C1c2ccccc2C(=O)N1C1CCOCC1 (stereo not given)	-5.73%
CN(CCc1ccc(Nc2ncc(-c3cccnc3)s2)cc1)Cc1ccccc1	-8.59%
O=C(Nc1cc2cc[nH]c2cn1)c1ccccc1	-10%
Cc1nnc(-c2ccc(-c3ccc(C(=O)Nc4ccc(O)c(N5CCN(C)CC5)c4)cc3)c(C)c2)o1	-0.477%
O=C(NCc1cccc(O)c1)c1cc2cc(F)ccc2[nH]1	0%
CNc1nc(NCc2ccc(NS(C)(=O)=O)cc2Cl)cc(-c2ccccn2)n1	7.64%
COC(=O)[C@H](CC1C=NC=N1)NCC12CC3CC(CC(C3)C1)C2 (stereo not given in full)	-8.11%
CC(C)c1cc2c(c(O)c1O)[C@@]13CCCC(C)(C)C1[C@@H](O)[C@@H]2OC3=O (stereo not given in full)	-5.34%
Cc1ccc(-c2cn3c4c(sc3n2)CCCC4)cc1	11%
COc1cc(O[C@@H]2O[C@H](CO[C@H]3OC[C@](O)(CO)[C@H]3O)[C@@H](O)[C@H](O)[C@H]2O)cc(OC)c1O	-16.8%
O=C(Nc1ccccc1)N1CCC(Cc2cnc3ccccc3c2)CC1	3.34%
CC(C)CCNc1ncccc1C(=O)N1CCN(Cc2ccccc2)CC1	-4.3%
CNCCC(c1cccs1)c1ccc(O)c2ccccc12 (stereo not given)	-7.67%
O=C(O)CC1CCC(c2ccc(-c3ccc4nc(C(=O)NCc5ccc(OC(F)(F)F)cc5)cn4c3)cc2)CC1 (stereo not given)	9.07%
COc1ccc(C2COc3cc(O)ccc3C2)c(O)c1 (stereo not given)	-12.2%
NC1=NC2(c3cc(NC(=O)c4ccc(F)cn4)ccc3F)COCC2CS1 (stereo not given)	-6.68%

Compound	activation
COc1cncc(C#Cc2ccccn2)c1	1.43%
Cc1cc(N=Nc2ccc(S(=O)(=O)Nc3ccccn3)cc2)c(N)cc1O	-5%
Cc1nnc(-c2ccc3occ(-c4ccc(S(C)=O)cc4)c3c2)o1 (stereo not given)	-20.5%
CON(C)C(=O)[C@H](O)[C@H](Cc1ccccc1)NC(=O)c1cc2cc(Cl)ccc2[nH]1	-8.59%
COc1cc(O)c(C(=O)O)c(CCc2ccccc2)c1	-15.3%
O=C(O)C1(c2ccc(-c3ccc(Cl)c(Cl)c3)c(F)c2)CC1	-12.9%
NS(=O)(=O)c1ccc(NC(=O)Nc2ccc(F)cc2)cc1	-7.64%
Cc1cccc(C#Cc2cc(F)cc(C#N)c2)n1	-6.68%
COc1cccc(-c2cc(NCc3ccc4c(c3)OCO4)nc(N)n2)c1	-3.82%
CC(=O)NCC1CN(c2ccc(-c3ccc(CNCc4cn[nH]n4)cc3)c(F)c2)C(=O)O1 (stereo not given)	-4.77%
COc1cc(C(=O)NCC2(N(C)C)CCCC2)cc(OC)c1OCc1ccccc1	-8.11%
COc1ccc(S(=O)(=O)Nc2cccnc2Nc2ccc(O)cc2)cc1	-22.5% and 22.4%
N=C(N)c1ccc2nc(-c3cc(CC(=O)NC(CC(=O)O)C(=O)O)cc(-c4cc(S(N)(=O)=O)ccc4O)c3O)[nH]c2c1 (stereo not given)	-8.59%
CO[C@H]1C=CO[C@@]2(C)Oc3c(C)c(O)c4c(O)c(c5c(c4c3C2=O)NC2(CCN(CC(C)C)CC2)N=5)=NC(=O)C(C)=CC=C[C@H](C)[C@H](O)[C@@H](C)[C@@H](O)[C@@H](C)[C@H](OC(C)=O)[C@H]1C	0.549%
CC1=CC2=C(C)C(=O)C(C)(O)C(O)C2CO1 (stereo not given)	-5.34%
Cc1[nH]c2ccccc2c1CC(=O)N[C@@H](Cc1ccccc1)C(=O)N(C)c1ccccc1	22.9%
O=C(c1cc2c(cc1F)OC(c1ccc(F)cc1)(c1ccc(Cl)cc1Cl)O2)N1CCOCC1 (stereo not given)	-4.3%
CC(=O)c1c(O)cc2cccc3c2c1CC(C)(O)O3 (stereo not given)	6.11%
C=C1CC[C@H](O)CC1=C/C=C1\CCC[C@]2(C)[C@@H]([C@H](C)/C=C/[C@H](C)C(C)C)CC[C@@H]12	5.73%
Cc1cc(C)c(-n2cc(C)c3c(Cl)nc(C)nc32)c(C)c1	-3.82%

target: Aldehyde dehydrogenase, mitochondrial (Homo sapiens) (UniProt P05091); assay: qHTS for Inhibitors of the Aldehyde Dehydrogenase Family (ALDH2) Primary screen (AID 2061308); conditions: ALDH2 enzyme inhibition qHTS, 1536-well; series mostly up to 56 µM; activity change, negative = inhibition: at the top concentration;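 also: plate controls were vehicle for no effect and reference inhibitor for full effect; nearly all actives have a fitted effect of over 55% in size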

Compound	activity change, negative = inhibition
OCC(Cc1ccccc1)Nc1nc(Oc2ccc3c(c2)CCC3)nc2c1ncn2Cc1ccc(-c2ccccc2)cc1 (stereo not given)	1.57%
CC(C)(O)c1ccn2c(-c3ccc(F)c(-c4ccc(F)cc4C#N)c3)cnc2c1F	2.41%
CCC(=O)N1CCc2cc(OC)c(O)cc2C1	-10.1%
O=C(Nc1nc2ccc([N+](=O)[O-])cc2s1)C1CCCCC1	-2.97%
O=C(NCc1ccc(OC(F)(F)F)cc1)C1c2ccccc2C(=O)N1C1CCOCC1 (stereo not given)	0.886%
CN(CCc1ccc(Nc2ncc(-c3cccnc3)s2)cc1)Cc1ccccc1	9.48%
O=C(Nc1cc2cc[nH]c2cn1)c1ccccc1	2.75%
Cc1nnc(-c2ccc(-c3ccc(C(=O)Nc4ccc(O)c(N5CCN(C)CC5)c4)cc3)c(C)c2)o1	15.2%
O=C(NCc1cccc(O)c1)c1cc2cc(F)ccc2[nH]1	-9.5%
CNc1nc(NCc2ccc(NS(C)(=O)=O)cc2Cl)cc(-c2ccccn2)n1	-7.59%
COC(=O)[C@H](CC1C=NC=N1)NCC12CC3CC(CC(C3)C1)C2 (stereo not given in full)	3.8%
CC(C)c1cc2c(c(O)c1O)[C@@]13CCCC(C)(C)C1[C@@H](O)[C@@H]2OC3=O (stereo not given in full)	-22.8%
Cc1ccc(-c2cn3c4c(sc3n2)CCCC4)cc1	2.46%
COc1cc(O[C@@H]2O[C@H](CO[C@H]3OC[C@](O)(CO)[C@H]3O)[C@@H](O)[C@H](O)[C@H]2O)cc(OC)c1O	-13.6% [at 28 µM]
O=C(Nc1ccccc1)N1CCC(Cc2cnc3ccccc3c2)CC1	-0.13%
CC(C)CCNc1ncccc1C(=O)N1CCN(Cc2ccccc2)CC1	4.86%
CNCCC(c1cccs1)c1ccc(O)c2ccccc12 (stereo not given)	-20.8%
O=C(O)CC1CCC(c2ccc(-c3ccc4nc(C(=O)NCc5ccc(OC(F)(F)F)cc5)cn4c3)cc2)CC1 (stereo not given)	0.471%
COc1ccc(C2COc3cc(O)ccc3C2)c(O)c1 (stereo not given)	-9.39%
NC1=NC2(c3cc(NC(=O)c4ccc(F)cn4)ccc3F)COCC2CS1 (stereo not given)	8.3%

Compound	activity change, negative = inhibition
COc1cncc(C#Cc2ccccn2)c1	-4.62%
Cc1cc(N=Nc2ccc(S(=O)(=O)Nc3ccccn3)cc2)c(N)cc1O	-28.8%
Cc1nnc(-c2ccc3occ(-c4ccc(S(C)=O)cc4)c3c2)o1 (stereo not given)	15.9%
CON(C)C(=O)[C@H](O)[C@H](Cc1ccccc1)NC(=O)c1cc2cc(Cl)ccc2[nH]1	-8.29%
COc1cc(O)c(C(=O)O)c(CCc2ccccc2)c1	-11.8%
O=C(O)C1(c2ccc(-c3ccc(Cl)c(Cl)c3)c(F)c2)CC1	-3.9%
NS(=O)(=O)c1ccc(NC(=O)Nc2ccc(F)cc2)cc1	9%
Cc1cccc(C#Cc2cc(F)cc(C#N)c2)n1	-14.1%
COc1cccc(-c2cc(NCc3ccc4c(c3)OCO4)nc(N)n2)c1	72.8%
CC(=O)NCC1CN(c2ccc(-c3ccc(CNCc4cn[nH]n4)cc3)c(F)c2)C(=O)O1 (stereo not given)	-0.566%
COc1cc(C(=O)NCC2(N(C)C)CCCC2)cc(OC)c1OCc1ccccc1	5.7%
COc1ccc(S(=O)(=O)Nc2cccnc2Nc2ccc(O)cc2)cc1	-16.9%
N=C(N)c1ccc2nc(-c3cc(CC(=O)NC(CC(=O)O)C(=O)O)cc(-c4cc(S(N)(=O)=O)ccc4O)c3O)[nH]c2c1 (stereo not given)	-1.58%
CO[C@H]1C=CO[C@@]2(C)Oc3c(C)c(O)c4c(O)c(c5c(c4c3C2=O)NC2(CCN(CC(C)C)CC2)N=5)=NC(=O)C(C)=CC=C[C@H](C)[C@H](O)[C@@H](C)[C@@H](O)[C@@H](C)[C@H](OC(C)=O)[C@H]1C	0.0424%
CC1=CC2=C(C)C(=O)C(C)(O)C(O)C2CO1 (stereo not given)	-8.26%
Cc1[nH]c2ccccc2c1CC(=O)N[C@@H](Cc1ccccc1)C(=O)N(C)c1ccccc1	6.08%
O=C(c1cc2c(cc1F)OC(c1ccc(F)cc1)(c1ccc(Cl)cc1Cl)O2)N1CCOCC1 (stereo not given)	2.25%
CC(=O)c1c(O)cc2cccc3c2c1CC(C)(O)O3 (stereo not given)	-19.7%
C=C1CC[C@H](O)CC1=C/C=C1\CCC[C@]2(C)[C@@H]([C@H](C)/C=C/[C@H](C)C(C)C)CC[C@@H]12	-18.1%
Cc1cc(C)c(-n2cc(C)c3c(Cl)nc(C)nc32)c(C)c1	8.2%
